High-throughput results (PubChem)
This is a sample that favours compounds with a hit; in the whole collection about 1.9% have one here.
RXFP1 agonist = agonists of human relaxin receptor RXFP1; Q9HBX9; HEK293T-RXFP1 cAMP TR-FRET, 30 min; response scale: percent of porcine relaxin response, buffer zero; Potency, µM (series often up to 57.5 µM), for the others: at the top dose activation, usual class: activators; actives 0.3% (n = 370,000); AID 2676; note: potency is the fitted concentration of half-maximal effect; % is set by controls: 0 for no effect and ±100 for the full control effect; nearly all actives have a fitted effect of over 60% in size
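cAMP rise read by TR-FRET after 30 min, 37C compound exposure (up to 58 uM) in RXFP1-transfected HEK293 cells with Ro 20174 present. EC50 from Hill-equation fits, with 29 nM porcine relaxin as 100% and buffer as basal.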
RXFP1 antag = blocks the human relaxin receptor RXFP1; Q9HBX9; HEK293-RXFP1, relaxin-stimulated cAMP HTRF, 30 min; hits give low values; activity change, negative = inhibition, % at 57.5 µM; actives 0.59% (n = 350,000);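 active = activity change of -60% or lower, but not beyond a set lower limit; inconclusive = change between -60% and -40%, or beyond the set limit; inactive = change above -40%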; note: % is set by controls: 0 for no effect and ±100 for the full control effect
BRCA1 expr act = BRCA1 expression activation; MCF7-BRCA1-FFLuc reporter, luminescence, 48 h; response scale: scaled: vehicle 0%, 10 µM genistein 100%; Potency, µM (top dose mostly 46.1 µM), inactives show at the highest dose activation, most hits filed as activators; actives 1.1% (n = 380,000); AID 624202; note: potency is the fitted concentration of half-maximal effect; nearly all actives have a fitted effect of over 80% in size
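Activators of BRCA1 expression were detected as increased firefly luciferase luminescence in engineered MCF7 cells after 48 h compound incubation. Signals were scaled to genistein 10 microM as full activation.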
IL2 activator = activators of IL-2; actives 0.065% (n = 360,000); activation, % (series mostly up to about 46 µM); IL-2 activation reporter assay, cell-based qHTS; stimulated with anti-CD3/CD4/CD28 beads; in transgenic mouse T cells; in the data active = activation above about 50%; inconclusive = mostly about 30% to 49%; note: 0% is about no effect
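First, unstimulated transgenic mouse T cells were exposed to compound for 60 min. Next, anti-CD3/anti-CD4-coated beads with anti-CD28 were added. Finally, after 18 h at 37 degrees C, EGFP and DsRed were imaged.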
NPSR antagonist = blocks cAMP signaling of the human neuropeptide S receptor; AID 1461; actives 1% (n = 220,000); Q6W5P4; CHO-NPSR cells, cAMP TR-FRET, antagonist mode; Potency, µM (top dose mostly 38.3 µM), for inactives: at the highest dose activity change, negative = inhibition, usual class: inhibitors; note: potency is the fitted concentration of half-maximal effect; % is set by controls: 0 for no effect and ±100 for the full control effect; nearly all actives have a fitted effect of over 50% in size
Target sequence (Q6W5P4 whole entry, looked up): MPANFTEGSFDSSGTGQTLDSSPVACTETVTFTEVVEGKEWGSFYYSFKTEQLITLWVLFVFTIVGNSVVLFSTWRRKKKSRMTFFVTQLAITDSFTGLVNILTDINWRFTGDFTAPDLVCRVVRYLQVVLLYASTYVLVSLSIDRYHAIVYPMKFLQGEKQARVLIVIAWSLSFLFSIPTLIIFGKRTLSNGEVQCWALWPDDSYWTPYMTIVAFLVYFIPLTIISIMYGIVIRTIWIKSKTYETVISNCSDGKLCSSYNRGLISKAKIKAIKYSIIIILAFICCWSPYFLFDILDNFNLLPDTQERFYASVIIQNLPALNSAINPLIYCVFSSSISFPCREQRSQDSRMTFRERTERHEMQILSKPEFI
Giardia killer = Giardia lamblia killing. Giardia lamblia trophozoite viability. activity change, % at 7.66 µM, hits read low. actives 0.15% (n = 340,000); in the data active = activity change below about -80%; inconclusive = between about -30% and that limit;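 note: parasites exposed to compound for two days anaerobically before the ATP read; % is set by controls: 0 for no effect and ±100 for the full control effect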
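Anaerobic 48 hrs incubation at 37 deg C of 100 trophozoites/well with test compounds; ATPLite 1-Step luminescence, 15-30 min RT, reports cellular ATP as viability.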
Numbers without * were called inactive; ? = inconclusive; . = no result shown; ! = not active in a repeat; [ ] = another dose, or the depositor's remark. Unless noted, calls come from the whole dose curve; as a rule, active = well fitted curve in the direction sought with a large enough effect; inconclusive = small, poorly fitted or top-dose-only effect, or another doubt; inactive = no such curve, though single readings can be large; an effect the other way counts as inactive or inconclusive.

SMILES | RXFP1 agonist | RXFP1 antag | BRCA1 expr act | IL2 activator | NPSR antagonist | Giardia killer
Cc1nc(S(=O)(=O)N2CCN(c3cccc(Cl)c3)CC2)cn1C | 2% | . | 11% | . | . | .
O=C1C2C3C=CC(CC3)C2C(=O)N1/N=C/c1c[nH]c2ccccc12 (stereo not given) | 0% | -8 | 8.9µM* | 2 | 6% | 9
Oc1cccc(-c2nc3ccccc3s2)c1 | 3% | 2 | -58% | 0 | -5%[46.1 µM] | -25
COC(=O)c1ccc(/C=N/Nc2nc3ccccc3[nH]2)cc1 | 4% | -13 | 3.2µM* | -3 | -19% | 3
O=C(c1cccc(F)c1)N1CCC(c2c[nH]c3ccccc23)(c2c[nH]c3ccccc23)CC1 | 1% | . | 2% | . | . | .
Cc1ccc(OCC(=O)Nc2ccc(-c3nc4ccc(C)cc4o3)cc2)cc1 | 16% | -12 | 0.89µM* | . | . | -21
CC(SC1=NS(=O)(=O)c2ccccc21)C(=O)O (stereo not given) | . | . | 6% | . | . | -7
COC(=O)c1ccc(COC(=O)c2ccc(SC)cc2OC)cc1 | 0% | -3 | 8.9µM* | -1 | -8% | -8
COc1ccc(CCn2c(=S)[nH]c(=O)c3nccnc32)cc1OC | . | . | 3% | . | . | -17
O=C(O)CCCN1C(=O)/C(=C/c2cn(-c3ccccc3)nc2-c2cccs2)SC1=S | -1% | -3 | -84% | 6 | 3.2µM* | 9
O=C(O)c1cc(-c2ccc(/C=C3/SC(=S)N(Cc4ccccc4)C3=O)o2)ccc1Cl | -1% | -27 | 51% | -5 | 10µM* | -11
CC(C)Oc1ccc(Nc2ncnc3ccccc23)cc1 | 0% | -5 | 2.5µM* | -3 | -13% | 26
CCCC(O)(c1ccccc1)C(CN1CCOCC1)c1ccccc1 (stereo not given) | -4% | -14 | -26% | -3 | . | 9
CS/C(N)=N/N=C/c1ccc([N+](=O)[O-])cc1 | 0% | 1 | 11µM* | -2 | 1%[46.1 µM] | -4
Cc1ccc(/C=C2\CCC(C3CCCC3)C2=O)cc1 (stereo not given) | 0% | 0 | 13µM* | -1 | -8% | -21
CCOC(=O)COc1ccc2ccccc2c1/C=C/[N+](=O)[O-] | 2% | ? | -70% | 2 | ? | 2
CCOc1cc(-c2ccc(OC(=O)c3ccccc3)c(OC)c2)cc(=O)c2c(C)oc(C)c12 | 3% | -98* | . | . | . | .
CC1=Nc2ccccc2/C1=C/c1ccc(N(C)C)cc1 | . | . | -39% | . | . | .
CCOC(=O)C1CCN(c2ncnc3c2oc2ccccc23)CC1 | 4% | 6 | 19% | -1 | -13%[46.1 µM] | 6
COc1ccc2c(c1)c1nnc(SC)nc1n2Cc1ccccc1 | . | . | -1% | . | . | 2
COc1ccc(CN2CCN(c3ccc(F)cc3)CC2)c(OC)c1OC | -5% | . | -23% | -2 | 8% | -9
O=C(Nc1ccc2ccccc2n1)c1ccccc1 | 1% | -1 | 43% | -2 | . | -2
OCc1ccc(N=Nc2ccccc2)cc1 | . | -9 | 3.2µM* | 1 | . | ?
COc1ccc(C2=NCCn3nc4cc(OC)ccc4c32)cc1 | 0% | . | 0% | 0 | . | -6
O=c1c2cnn(-c3ccc(Cl)cc3)c2ncn1Cc1ccc(Cl)cc1Cl | 0% | 12 | . | . | . | .
SMILES | RXFP1 agonist | RXFP1 antag | BRCA1 expr act | IL2 activator | NPSR antagonist | Giardia killer
O=C(C[n+]1ccncc1)c1cccc2ccccc12 | . | . | -3% | . | . | .
COc1ccc2nc(/N=C\N(C)C)sc2c1 | 4% | -4 | 71% | 1 | -3%[46.1 µM] | 5
O=C1C(C=Nc2ccccc2O)=C(O)c2ccccc21 | 1% | 2 | 4% | -1 | -28%[46.1 µM] | 0
O=C(Nc1ccc([N+](=O)[O-])cc1)C(Cc1ccccc1)N1C(=O)c2cccc3cccc(c23)C1=O (stereo not given) | 1% | -11 | ? | 160* | -1% | -20
N#CC1=C(N)C(C#N)(C#N)C(c2ccncc2)C2CN(C(=O)OCc3ccccc3)CC=C12 (stereo not given) | -1% | -19 | -26% | 1 | 4µM* | 9
COc1ccc(OCC(=O)Nc2ccc(-c3nc4cc(C)c(C)cc4o3)cc2)cc1 | 1% | 6 | -28% | . | . | -6
COc1ccc(OCc2nc3ccccc3n2Cc2ccc(C(C)(C)C)cc2)cc1 | 5% | . | 4.5µM* | . | . | .
CC(C)CCNC(=O)CCCn1c(=O)c2cccn2c2ccccc21 | 1% | -10 | . | . | . | .
Cc1cccc(NC(=O)c2cc([N+](=O)[O-])ccc2N2CCCCC2)n1 | 0% | -16 | -21% | 0 | 10µM* | 44
Cc1cccc(NC(=O)COc2ccc3c(c2)CCC3)n1 | 1% | -14 | 19% | -1 | . | -12
Oc1c(Br)cc(/C=N/Nc2nncc3ccccc23)cc1Br | 12% | -16 | 8.9µM* | 0 | . | -20
Cc1nnc(-c2ccc(N3CCCCCC3)c([N+](=O)[O-])c2)o1 | 1% | 6 | 22µM* | 2 | -36% | 6
Cc1occc1C(=O)N/N=C/c1ccc(Br)s1 | 5% | -4 | 8.9µM* | 0 | 9% | -4
CC(=O)c1ccc(NC(=O)c2cnc(N3CCCC3)nc2C)cc1 | -1% | -5 | . | . | . | .
CCOC(=O)N/N=C\c1ccc([N+](=O)[O-])o1 | 0% | 2 | -36% | -2 | 1%[46.1 µM] | -95*
Cc1oc(=O)oc1COC(=O)[C@@H]1N2C(=O)[C@@H](NC(=O)[C@H](N)c3ccccc3)[C@H]2SC1(C)C | . | -13 | . | . | . | .
COC(=O)CS(=O)(=O)c1nnc([C@H](Cc2ccccc2)NC(=O)OC(C)(C)C)o1 | 0% | ? | -79% | -3 | 7.9µM* | 3
Oc1ccc(Cl)cc1C1C=C(c2ccc3c(c2)OCO3)NC(c2cc(Br)ccc2F)N1 (stereo not given) | . | . | -40% | . | . | -20
O=C1CC(c2ccccc2)=Nc2ccc(Br)cc2N1 | 1% | -11 | -59% | 0 | -11% | -1
CCCCc1ccc(NC(=O)CC(C)(C)C)cc1 | -4% | -39 | 13µM* | -6 | -20% | -6
Cc1ccc(C(=O)Nc2cccc(O)c2)cc1S(=O)(=O)N1CCCCCC1 | -1% | -83*! | 90% | -1 | . | 42
CN(C)c1cccc(-c2nnc(SCC(=O)NCc3ccco3)n2C)c1 | . | . | 13% | . | . | .
Fc1ccccc1COc1ccc(/C=N/n2cnnc2)cc1 | 0% | -7 | 10µM* | -1 | -7%[46.1 µM] | -7
